NS1 function inh – influenza NS1 inhibition. hit rate 0.4% among 270,000. Potency, µM (doses to about 46.1 µM), for the others: at the highest dose activity, positive = more growth; calls by dose curve; further: potency means the concentration at half of the fitted maximal effect; actives are rising curves; nearly all actives have a fitted effect of over 50% in size
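Read-out: OD600 growth recovery of NS1-expressing budding yeast. Cells grown overnight at 30C in -URA glucose medium, washed, resuspended and diluted 1:100 in 2% galactose assay medium, pH 6.0. Same strain lacking NS1 served as positive control.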
Pf growth 48h – P. falciparum growth inhibition at 48 hours (one generation); P. falciparum luciferase growth in erythrocytes, 48 h; Potency, µM (titrated, usually from 28.7 µM), for inactives: at the top dose activity change, negative = inhibition, hits mostly inhibitors; AID 504832; hit rate 5.9% among 310,000; further: potency means the concentration at half of the fitted maximal effect; on the % scale 0 is the no-effect control and ±100 the full control effect
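Read-out is firefly luciferase luminescence from an integrated reporter in P. falciparum, so falling signal marks reduced parasite growth. Infected erythrocytes were at 2% hematocrit and 0.1% parasitemia (final) in Albumax-supplemented RPMI 1640.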
Pf growth 96h – P. falciparum growth inhibition at 96 hour, primary screen for plastid delayed-death inhibitors; Potency, µM (top dose mostly 28.7 µM), for inactives: at the highest dose activity change, negative = inhibition, actives largely listed as inhibitors; P. falciparum luciferase reporter growth, 96 h; hit rate 6.9% among 320,000; further: potency means the concentration at half of the fitted maximal effect; on the % scale 0 is the no-effect control and ±100 the full control effect
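P. falciparum expressing integrated firefly luciferase grown in erythrocytes (2% hematocrit, 0.05% parasitemia final) with compounds for 96 hours at 37 C, 5% CO2. Growth inhibition read as loss of luminescence after adding luciferase detection reagent.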
Shiga inhibitor – inhibitors of Shiga toxin in Vero cells; Vero cells, Shiga toxin protein synthesis inhibition reporter; inhibition, % at 38.7 µM; hit rate 9.2% among 290,000; in the data active means inhibition mostly above about 28%, no sharp cut-off; inactive means mostly below about 43%; further: 0% is about no effect
Cycloheximide cs – counter-screen for Shiga toxin inhibitors: cycloheximide protein synthesis inhibition. max response, %. cell reporter, cycloheximide protein synthesis inhibition counterscreen. hit rate 12% among 300,000. AID 2314; in the data active means max response mostly above about 13%, no sharp cut-off; inactive means mostly below about 14%; further: read at 38.3 µM for the half of the compounds with a filed dose; 0% is about no effect
Starred values were filed as active, the others as inactive; ? = inconclusive; . = no result given. Sampled rows, rich in hits. Any-hit rate of the full collection: about 21%. Unless noted, the call rests on the fitted dose curve; in most records, active means well fitted inhibition curve with a large enough effect; inconclusive means small, poorly fitted or top-dose-only effect, or another doubt; inactive means no such curve, though single readings can be large or run the other way.

SMILES	NS1 function inh	Pf growth 48h	Pf growth 96h	Shiga inhibitor	Cycloheximide cs
CCS(=O)(=O)N1CCN(Cc2nc3ccccc3c(=O)[nH]2)CC1	2%	0%	-17%	-1	-1
CCCCC(CC)CNC(=O)CCS(=O)(=O)c1cccc2nsnc12 (configuration not stated)	4%	4%	-5%	-24	-1
CCc1nc(SCC(=O)Nc2ccc(F)cc2)c2c(=O)n(C)c(=O)n(C)c2n1	12%	?	?	-1	-2
CCc1ccc(S(=O)(=O)c2ccc(-n3nc(C)cc3N)cc2)cc1	.	-9%	-16%	-12	-4
OCC(O)CSc1nc(-c2ccccc2)nc2c1CCC2 (configuration not stated)	2%	-4%	11%	-13	-2
COc1cccc(C(=O)c2c[nH]c(C(=O)NCc3ccco3)c2)c1	10%	24%	-20%	18	23*
CN1CCN(C2CCN(S(=O)(=O)c3ccc(C(C)(C)C)cc3)CC2)CC1	-4%	1%	-2%	4	-3
CNC(=O)C1CCC(=O)N1Cc1ccccc1Cl (configuration not stated)	2%	31%	.	-6	-1
COc1ccc(C2C(C(=O)NC(C)C)c3ccccc3C(=O)N2C)cc1OC (configuration not stated)	2%	-1%	1µM*	-21	-5
CCCCOC(=O)c1ccc(NC(=S)NC(=O)c2ccco2)cc1	10%	?	12µM*	5	6
O=C(O)c1cccc(N/N=C/c2ccc(OC(F)(F)F)cc2)c1	2%	336%	?	138*	77*
CC(C)Oc1ccc(C(=O)NCc2ccco2)cc1	-4%	?	58%	38*	29*
COc1ccccc1CNC(=O)CSC(=S)N1CCCC1	.	8%	0%	.	.
O=C(O)c1ccccc1-c1ccccc1C(=O)Nc1ccc(OC(F)(F)F)cc1	?	16%	14%	-9	-1
Cc1ccccc1OC(=O)C1C(c2ccccc2)C(C(=O)O)C1c1ccccc1 (configuration not stated)	-1%	.	20%	-5	-3
O=C(COC(=O)/C=C/c1cccc(C(F)(F)F)c1)Nc1ccc(Cl)cn1	.	-3%	55%	.	.
C/C(=N\NC(=O)COc1ccccc1)c1ccc(O)cc1	0%	-2%	7%	26	11
Cc1ccc(C)c(NC(=O)CCN2CCc3ccccc3C2)c1	4%	13µM*	0%	-11	-5
COc1ccc(C(=O)c2ccc(OC)c(OC)c2)cc1OC	-15%	-8%	24%	16	-4
O=[N+]([O-])c1ccc(NC2CCN(Cc3ccccc3)CC2)c2ccncc12	-4%	1.7µM*	?	17	-7
COc1ccc(C2CC(c3ccccc3)=NN2C(=O)c2ccc(F)cc2)cc1 (configuration not stated)	2%	12µM*	-24%	-2	11
CC(=O)c1cccc(OCc2cc(C(=O)N3C[C@@H](C)O[C@@H](C)C3)no2)c1	0%	19%	?	75*	41*
CCn1c(=O)c(C(=O)CN2CCN(Cc3ccc4c(c3)OCO4)CC2)c(N)n(Cc2ccccc2)c1=O	.	?	?	-14	1
Cc1cccc(NC(=O)Cn2c(/C=C/c3ccccc3)nc3ccccc32)c1	8%	119%	?	111*	28*
Cc1cc(C)c(NC(=O)c2sc3nc(C)[nH]c(=O)c3c2C)c(C)c1	-2%	0%	0%	-9	-2
CCOc1ccc(NC(=O)CCC(=O)Nc2cc(OC)c(NC(=O)c3ccco3)cc2OC)cc1	5%	-1%	?	-3	-1
C/C(=N\NC(=O)c1cc(-c2ccc(C)s2)nc2ccccc12)c1cccnc1	-13%	-6%	?	22	22*
O=C(CC1NCCN(Cc2ccccc2)C1=O)Nc1ccccc1 (configuration not stated)	4%	18%	38%	22	1
O=C(NC1CCCCC1)c1ccc([N+](=O)[O-])o1	-22%	10µM*	-10%	72*	43*

Source: PubChem (National Center for Advancing Translational Sciences (NCATS))
